# Assay outcomes: PubChem, National Center for Advancing Translational Sciences (NCATS)
# ELG1 DNA repair – blocks ELG1-dependent DNA repair in HEK293T cells. 330,000 tested, 2.3% active. Potency, µM (series often up to 46.1 µM), without a hit: at the top dose activity change, negative = inhibition, usual class: inhibitors. AID 504467. HEK293T ELG1-luciferase reporter, luminescence, 16 h; DNA damage induced by 5-fluorouridine; note: potency is the fitted concentration of half-maximal effect; nearly all actives have a fitted effect of over 55% in size
#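 Cells (2,000 per well) received 5-fluorouridine plus test compound or DMSO and were incubated 16 hr at 37 °C, 5% CO2. Luciferase activity was read by luminescence 30 min after ONE-Glo addition; signal suppression marked inhibition of damage-induced ELG1 function.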
# DT40 TDP1 no CPT – qHTS for Inhibitors of human tyrosyl-DNA phosphodiesterase 1 (TDP1): qHTS in cells in absence of CPT | DT40 Tdp1-/- hTDP1 cells, no CPT, ATP luminescence, 48 h | Potency, µM (top dose mostly 46.2 µM), for the others: at the top dose activity change, negative = growth inhibition, hits mostly inhibitors | 420,000 tested, 15% active; note: potency is the fitted concentration of half-maximal effect; nearly all actives have a fitted effect of over 55% in size
#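 Growth of hTDP1-complemented DT40 Tdp1-knockout cells is measured by ATP luminescence after at least 48 hr compound exposure at 37 °C, with DMSO substituting for the 20 nM CPT used in the parallel screen.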
# IL-1B inflam inh – inflammasome signaling inhibition, IL-1 beta readout | 360,000 tested, 4.7% active | activity change, % at 57.5 µM | THP-1 LPS/ATP IL-1B secretion, AlphaLISA, 16 h; hits give low values | AID 743279; in the data active = activity change below about -50%; inconclusive = mostly about -30% to -49%
#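 THP-1 cells pretreated 1 hr with compounds (up to 57.5 uM final), then stimulated with LPS (250 ng/mL final) plus ATP (1.25 mM final); secreted IL-1B measured by AlphaLISA after 16 hr, decreased signal indicating inhibition.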
# VP16 counter – counter-screen for ROR gamma inhibitors: Gal4-VP16 reporter; Drosophila S2 Gal4-VP16 UAS-luciferase, luminescence, 20 h; Potency, µM (highest dose often 53.6 µM), inactives show at the top dose activity, negative = inhibition, most hits filed as inhibitors; 310,000 tested, 3.5% active;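 note: Gal4-VP16 expression switched on by copper sulfate through the metallothionein promoter; potency is the fitted concentration of half-maximal effect; nearly all actives have a fitted effect of over 50% in size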
# DT40 TDP1 CPT – growth inhibition of DT40 Tdp1-/-;hTDP1 cells with camptothecin (screen for TDP1 inhibitors) | chicken DT40 Tdp1-/-;hTDP1 cells + 20 nM CPT, ATP luminescence, 48 h | Potency, µM (top dose mostly 46.2 µM), without a hit: top-dose activity change, negative = growth inhibition, hits mostly inhibitors | 420,000 tested, 12% active | AID 686979; note: potency is the fitted concentration of half-maximal effect; nearly all actives have a fitted effect of over 55% in size
#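 Cell growth measured by CellTiter-Glo luminescence after a minimum 48 h, 37 C compound exposure with 20 nM CPT in Tdp1-knockout DT40 cells stably expressing hTDP1, seeded 400/well; qHTS titration format.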
# RORgamma inh – inhibitors of mouse ROR gamma transcriptional activity | Drosophila S2 Gal4-RORgamma UAS-luciferase reporter, 20 h | 310,000 tested, 5.4% active | Potency, µM (series often up to 53.6 µM), for inactives: at the top dose activity change, negative = inhibition, actives largely listed as inhibitors; note: potency is the fitted concentration of half-maximal effect; nearly all actives have a fitted effect of over 60% in size
# Target sequence (P51450 whole entry, looked up, the tested form may be a part): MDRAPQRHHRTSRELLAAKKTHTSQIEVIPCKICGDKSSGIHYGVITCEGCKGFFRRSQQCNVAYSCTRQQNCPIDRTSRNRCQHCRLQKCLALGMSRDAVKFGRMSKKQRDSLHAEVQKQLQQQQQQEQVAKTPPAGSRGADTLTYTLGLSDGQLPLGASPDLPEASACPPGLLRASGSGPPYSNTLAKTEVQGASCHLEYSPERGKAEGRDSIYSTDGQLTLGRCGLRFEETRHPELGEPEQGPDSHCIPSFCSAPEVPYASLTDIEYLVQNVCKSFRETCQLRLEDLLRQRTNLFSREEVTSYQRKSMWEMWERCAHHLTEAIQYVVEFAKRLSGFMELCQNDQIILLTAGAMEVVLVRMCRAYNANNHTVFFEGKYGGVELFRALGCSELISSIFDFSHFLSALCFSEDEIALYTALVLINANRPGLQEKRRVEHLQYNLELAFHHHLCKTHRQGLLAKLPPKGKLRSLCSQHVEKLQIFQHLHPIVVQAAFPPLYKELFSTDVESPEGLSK
#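 Schneider cells (Drosophila), stable Gal4 DBD–ROR gamma + UAS-luc; 1 hr cmpd preincubation; Cu2+ induction 700 uM final; 20 hr ambient; luminescence.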
# Numbers without * were called inactive; ? = inconclusive; / = no result given; [ ] = remark or other dose. Only some compounds are listed: those with a hit (about 21% of all), similar ones and a draw of the others. Unless noted, calls come from the whole dose curve; as a rule, active = well fitted curve in the direction sought with a large enough effect; inconclusive = small, poorly fitted or top-dose-only effect, or another doubt; inactive = no such curve, though single readings can be large; an effect the other way counts as inactive or inconclusive. % is set by controls: 0 for no effect and ±100 for the full control effect.
SMILES,ELG1 DNA repair,DT40 TDP1 no CPT,IL-1B inflam inh,VP16 counter,DT40 TDP1 CPT,RORgamma inh
COc1ccc(OC2C(O)COC2/C=C/C#Cc2ccccc2)cc1 (stereo unspecified),/,/,/,21%[10 µM],/,4%[10 µM]
Cc1ccc(CNC(=O)Cn2ccn(-c3ccc(F)c(F)c3)c(=O)c2=O)cc1,/,6%,/,/,-8%,/
CCOC(=O)C1CCCN(c2c(C(=O)c3ccccc3)cnc3ccc(OC)cc23)C1 (stereo unspecified),?,21µM*,15,?,15µM*,1%
Cc1sc2ncn(CC(=O)Nc3ccc(F)cc3Cl)c(=O)c2c1S(=O)(=O)N1CCN(c2ncccn2)CC1,/,-16%,/,/,-6%,/
CC1C(=O)N(Cc2cn(CCC3OCCCO3)nn2)CCS(=O)(=O)N1Cc1ccc(-c2ccc(Cl)cc2)cc1 (stereo unspecified),/,6.5µM*,-7,/,12µM*,/
COc1ccc(Cn2cc(CN3CC(N4CCCC4)CS3(=O)=O)nn2)cc1 (stereo unspecified),/,-14%,-5,/,3%,/
O=C(c1ccc(Cl)cc1)N1CCC(O)(CSc2ccc(Cl)cc2Cl)CC1,?,?,-20,-13%,16µM*,4%
CCOC(=O)C1CCN(C(c2ccccc2OC)c2c(O)cc(C)n(CCOC)c2=O)CC1 (stereo unspecified),/,-11%,/,/,-9%,/
COC(=O)Nc1ccc(Cc2ccncc2)cc1,-3%,-20%,-6,0%,-24%,6%
C[C@@H]1CN(Cc2ccc3c(c2)CN(Cc2cccc4c2OCO4)CCO3)C[C@H](C)O1,/,-14%,/,/,13%[9.04 µM],/
COc1ccc(N2CCN(c3ccc(N4C(=O)COCC4=O)cc3[N+](=O)[O-])CC2)cc1,-15%,9.2µM*,-4,-23%,?,15%
CC(=O)OCC1OC(c2cc(C)cc(C)c2)C=CC1OC(C)=O (stereo unspecified),/,/,/,-7%[10 µM],/,3%[10 µM]
CCOc1cccc(/C=N/NC(=S)Nc2cc(S(=O)(=O)N3CCOCC3)ccc2N2CCOCC2)c1O,5.8µM*,5.8µM*,-15,10µM*,5.8µM*,?
CC(=O)Nc1ccc(NS(=O)(=O)c2c(C(=O)N3CCCCCC3)c(C)n(C)c2C)cc1,/,1%,/,/,6%,/
Cn1c(=O)[nH]c(=O)c2c1nc(N1CCN(c3ccccc3)CC1)n2CCSc1ncccn1,?,10µM*,-7,0%,?,?
CCCCN(C)CCNC(=S)Nc1ccc2nc(N3CCN(CC)CC3)cc(C)c2c1,6%,?,-63*,-4%,?,-8%
COc1ccc(CCN2CC(C(=O)OCC(=O)Nc3c(C)nn(-c4ccccc4)c3C)CC2=O)cc1OC (stereo unspecified),14%,-8%,12,/,-28%,/
CN(C1CCCCC1)S(=O)(=O)c1ccc2c(c1)CCC(=O)N2,?,-11%,13,/,-9%,/
Cn1c(-c2ccc(F)cc2)cnc1NCc1ccccc1F,?,23µM*,-7,-26%,-28%,-30%
COc1ccc(OC)c(C(=O)CCCCC(=O)c2cc(OC)ccc2OC)c1,/,18µM*,6,/,?,/
COc1ccc(S(=O)(=O)N(C)C)cc1NC(=O)c1ccc2c(c1)OCCO2,-14%,-25%,-57*,/,-22%,/
CCOc1ccc(NC(=O)CN(C)C(=O)C(C)Oc2ccc(Cl)cc2)cc1OCC (stereo unspecified),/,?,-1,/,?,/
O=[N+]([O-])c1cc(-c2nc(-c3ccccc3)no2)ccc1NC1CCCCC1,/,-6%,/,/,5%,/
O=C1C2C3c4ccccc4C(c4ccccc43)C2C(=O)N1/N=C/c1cccc(O)c1 (stereo unspecified),1%,?,-5,-7%,21µM*,-15%
CC(C)N1CCC(N2CCN(Cc3cnc(-c4ccccc4)s3)CC2CCO)CC1 (stereo unspecified),14%,-6%,-13,5%,1%,0%
